PolyA inh: inhibitors of polyadenylation in S. cerevisiae; S. cerevisiae SKY197-pL101 polyadenylation reporter, beta-gal luminescence; efflux-impaired pdr1/pdr3 knockout yeast; score 100 = 6 SD above DMSO; activity score, % at 12 µM; 300,000 compounds, 0.02% hits;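 active means lowest replicate activity score at least 50, where 100 means six control SD above control mean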;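 further: yeast exposed to compound for 9 h at 30 °C; higher score means more reporter readthrough which indicates perturbed polyadenylation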
A3G deaminase: blocks human APOBEC3G single-stranded DNA deamination. inhibition, % at 20 µM. recombinant A3G, ssDNA deamination FAM/TAMRA fluorescence. AID 493012. 330,000 compounds, 0.28% hits. Q9HC16;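 active means inhibition of at least 40% at 20 µM, with no more than 30% in the related APOBEC3A deaminase screen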;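 further: plate controls were DMSO wells with A3G for no effect and wells lacking A3G enzyme for full effect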
Target sequence (Q9HC16 whole entry, looked up): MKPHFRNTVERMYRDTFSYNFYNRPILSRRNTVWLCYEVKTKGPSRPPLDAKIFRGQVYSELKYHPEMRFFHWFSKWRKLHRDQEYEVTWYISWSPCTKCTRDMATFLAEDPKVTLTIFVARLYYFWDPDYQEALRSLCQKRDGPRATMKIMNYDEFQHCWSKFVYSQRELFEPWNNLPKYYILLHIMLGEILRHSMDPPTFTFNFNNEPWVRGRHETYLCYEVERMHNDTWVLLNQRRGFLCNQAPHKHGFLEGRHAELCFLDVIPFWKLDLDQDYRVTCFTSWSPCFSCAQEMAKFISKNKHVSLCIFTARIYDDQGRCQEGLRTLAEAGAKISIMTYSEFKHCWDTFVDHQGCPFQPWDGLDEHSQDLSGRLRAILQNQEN
NALP1 yeast inh: blocks the NALP1 inflammasome reconstituted in yeast; S. cerevisiae NALP1/ASC/caspase-1 growth, X-gal OD620, 72 h; inhibition, % at 10 µM; 280,000 compounds, 0.61% hits; in the data active means inhibition mostly above about 24%, no sharp cut-off; inactive means mostly below about 32%
APOBEC3A inh: inhibitors of human APOBEC3A DNA deaminase | 330,000 compounds, 0.41% hits | inhibition, % at 20 µM | recombinant A3A, FAM/TAMRA ssDNA deamination fluorescence | P31941;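 active means at least 40% inhibition at 20 µM here, with at most 30% in a related deaminase screen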;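 further: plate controls were A3A with DMSO for no effect and wells lacking A3A enzyme for full effect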
* = called active by the depositor. In the library only some 1.2% were active in any assay of this set; here they are far more common.

For CC1CCCC(NC(=O)COC(=O)Cc2ccc(Br)cc2)C1C (stereo not given) the results were PolyA inh 7, A3G deaminase -7, NALP1 yeast inh 18* and APOBEC3A inh -5.
`COc1ccccc1-c1noc(CSc2nc(N)cc(=O)[nH]2)n1` gave PolyA inh -8, A3G deaminase -4, NALP1 yeast inh 33* and APOBEC3A inh -2.
Screening CCO[C@@H]1OC(C(=O)NCc2ccccc2)=C[C@H](C2CCCCC2)[C@H]1CCCO returned PolyA inh -13, A3G deaminase -3, NALP1 yeast inh 21* and APOBEC3A inh -1.
`Cc1cc(NC2CCCCC2)nc(NCc2ccccc2)n1` gave PolyA inh 2, A3G deaminase -3, NALP1 yeast inh 62* and APOBEC3A inh -3.
Screening CCOC(=O)CC1C(=O)NCCN1C(=O)c1ccc(Cl)c(Cl)c1 (stereo not given) returned PolyA inh -11, A3G deaminase -4, NALP1 yeast inh 14 and APOBEC3A inh 5.
For Cc1cc(C)c(C)c(OCC(=O)N2CCOCC2)c1 the results were PolyA inh 29, A3G deaminase 1, NALP1 yeast inh 44* and APOBEC3A inh 5.
For Oc1ccc(-c2nnc(Nc3cccc(O)c3)c3ccccc23)cc1 the results were PolyA inh 10, A3G deaminase -6, NALP1 yeast inh 44* and APOBEC3A inh -8.
Screening CCOC(=O)CCC(=O)O[C@H]1[C@H](O[C@@H]2[C@@H](C)[C@H](O[C@H]3C[C@@](C)(OC)[C@@H](O)[C@H](C)O3)[C@@H](C)C(=O)O[C@H](CC)[C@@](C)(O)[C@H](O)[C@@H](C)C(=O)[C@H](C)C[C@@]2(C)O)O[C@H](C)C[C@@H]1N(C)C returned PolyA inh 1 and NALP1 yeast inh 92*.
For Cc1ccccc1/C=N/Nc1ccnc2cc(Cl)ccc12 the results were PolyA inh -18 and NALP1 yeast inh 51*.
Screening Cc1ccc(NC(=O)CN2C(=O)S/C(=C\c3cccn3-c3cccc(C(=O)O)c3)C2=O)cc1C returned PolyA inh 14, A3G deaminase 0, NALP1 yeast inh 7 and APOBEC3A inh 13.
`CCCCCCCCNC(C)C(O)c1ccc(SC(C)C)cc1` (stereo not given) gave PolyA inh -18, A3G deaminase -6, NALP1 yeast inh 78* and APOBEC3A inh -1.
`Cc1ccccc1N1CCN(C2CCCN(C(=O)c3cnsn3)C2)CC1` (stereo not given) gave PolyA inh 20, A3G deaminase -6, NALP1 yeast inh -5 and APOBEC3A inh -2.
For O=[N+]([O-])c1ccc(OCCOc2ccccc2/C=N/n2cnnc2)cc1 the results were PolyA inh 25, A3G deaminase 1, NALP1 yeast inh 34* and APOBEC3A inh 0.
Screening CC1CN(C(=O)COC(=O)COc2ccc(C#N)cc2)CC(C)O1 (stereo not given) returned PolyA inh -16, A3G deaminase -5 and APOBEC3A inh -2.
Screening O=c1sc(Nc2ccccc2)nc2ccsc12 returned PolyA inh -27, A3G deaminase -7, NALP1 yeast inh 70* and APOBEC3A inh -1.
CCCCCCC[N+](CC)(CC)CCCCc1ccc(Cl)cc1 was read as A3G deaminase -5 and APOBEC3A inh 1.
For Cc1nc(/N=C\c2ccc(N(C)C)cc2)sc1C the results were PolyA inh -10, A3G deaminase -7 and APOBEC3A inh -2.
Screening O=C(CCc1nc(-c2ccccc2)c(-c2ccccc2)o1)OCc1ccc(Br)cc1 returned PolyA inh 4, A3G deaminase -7, NALP1 yeast inh 10 and APOBEC3A inh -5.
Screening Cn1cnc([N+](=O)[O-])c1S(=O)(=O)c1ccc(Cl)cc1 returned PolyA inh -28 and NALP1 yeast inh 80*.
Screening CCCCOc1ccc(C(=O)NCC(=O)NCC(c2ccco2)N2CCCCC2)cc1 (stereo not given) returned PolyA inh -17, A3G deaminase -9 and APOBEC3A inh 2.
COc1ccc(S(=O)(=O)n2[nH]c(=O)c(CCO)c2C)cc1 was read as PolyA inh 5, A3G deaminase -5, NALP1 yeast inh 29* and APOBEC3A inh -4.
Screening COc1ccc(CNC(=O)C(C)OC(=O)Cn2cnc3c2c(=O)n(C)c(=O)n3C)cc1 (stereo not given) returned A3G deaminase 4 and APOBEC3A inh 18.
Screening S=c1[nH]nc(CSc2nc3ccccc3s2)n1Cc1ccccc1 returned PolyA inh -25, A3G deaminase 8, NALP1 yeast inh -6 and APOBEC3A inh -3.
`Cc1ccc(F)cc1NC(=O)CCc1c(C)[nH]c(=O)c(C#N)c1C` gave PolyA inh 0, A3G deaminase -4, NALP1 yeast inh 6 and APOBEC3A inh 6.
COc1cc(/C=N/NC(=O)c2csc3c2CCCC3)ccc1OCCN1CCOCC1 was read as PolyA inh -5, A3G deaminase -3, NALP1 yeast inh 11 and APOBEC3A inh 0.
